Measured values: the supplement of paper PMC11732987, “Enantioselective OTUD7B fragment discovery through chemoproteomics screening and high-throughput optimisation” (Communications Chemistry, 2025)

Key:
Assay in all cases: log2 ratio of Biotin-Ahx-Ub-VS probe labelling (fragment/DMSO); higher = less target engagement (more negative = stronger competition), active = hit call of the paper (q ≤ 0.05, log2 ratio ≤ -1)
Settings in all cases: compound concentration: 200 uM; treatment time: 3 h
OTUD6B = molecular target: T1, OTUD6B (UniProt Q8N6M0)
T1 sequence (whole entry): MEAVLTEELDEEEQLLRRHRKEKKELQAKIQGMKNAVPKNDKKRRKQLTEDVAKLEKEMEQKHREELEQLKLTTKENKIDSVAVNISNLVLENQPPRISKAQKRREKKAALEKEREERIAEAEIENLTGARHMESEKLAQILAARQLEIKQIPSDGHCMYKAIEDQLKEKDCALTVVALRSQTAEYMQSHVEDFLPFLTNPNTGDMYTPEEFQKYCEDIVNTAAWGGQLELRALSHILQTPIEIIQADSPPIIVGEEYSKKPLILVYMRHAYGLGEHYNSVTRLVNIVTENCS
How it was run: (§1)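 Labelling with Biotin-Ahx-Ub-VS (0.5 µM final, 1 h) followed a 3 h triplicate treatment of HEK293T lysate (495 µg per sample, Tris/CHAPS/IGEPAL buffer with protease inhibitors) with fragment at 200 µM or vehicle. Labelled DUBs were NeutrAvidin-enriched, digested with LysC and trypsin, and run by diaPASEF LC-MS/MS. The values, average log2 fragment/vehicle ratios by unpaired t-test, come from global-median-normalised Spectronaut label-free quantities. Proteins with ≥2 unique peptides were used.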

OTUD7B = molecular target: T2, OTUD7B (UniProt Q6GQQ9)
T2 sequence (whole entry): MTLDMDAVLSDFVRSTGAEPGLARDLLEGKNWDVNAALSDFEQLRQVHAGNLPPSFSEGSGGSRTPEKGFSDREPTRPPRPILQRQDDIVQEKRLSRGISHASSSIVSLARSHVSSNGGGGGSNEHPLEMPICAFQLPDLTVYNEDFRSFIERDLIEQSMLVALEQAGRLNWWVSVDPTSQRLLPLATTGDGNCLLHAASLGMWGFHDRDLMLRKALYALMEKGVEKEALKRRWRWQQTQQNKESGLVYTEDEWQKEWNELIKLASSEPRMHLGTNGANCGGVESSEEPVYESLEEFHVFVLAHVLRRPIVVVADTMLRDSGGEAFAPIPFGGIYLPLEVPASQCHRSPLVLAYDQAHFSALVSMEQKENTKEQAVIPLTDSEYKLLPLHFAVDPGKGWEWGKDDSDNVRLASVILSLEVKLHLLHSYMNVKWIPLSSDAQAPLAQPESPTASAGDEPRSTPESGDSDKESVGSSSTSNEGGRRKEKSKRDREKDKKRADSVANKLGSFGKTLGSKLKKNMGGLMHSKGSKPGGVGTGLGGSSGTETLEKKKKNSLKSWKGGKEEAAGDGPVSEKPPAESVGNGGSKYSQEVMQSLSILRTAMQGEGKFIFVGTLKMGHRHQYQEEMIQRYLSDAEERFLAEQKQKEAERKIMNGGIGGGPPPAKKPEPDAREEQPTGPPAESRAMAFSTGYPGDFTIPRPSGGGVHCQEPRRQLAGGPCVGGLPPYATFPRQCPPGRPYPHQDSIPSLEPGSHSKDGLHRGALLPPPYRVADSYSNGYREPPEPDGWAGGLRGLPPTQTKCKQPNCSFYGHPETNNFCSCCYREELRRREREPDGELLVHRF
How it was run: as §1

PRPF8 = PRPF8 (UniProt Q6P2Q9)
How it was run: as §1

PSMD7 = molecular target: T3, PSMD7 (UniProt P51665)
T3 sequence (whole entry): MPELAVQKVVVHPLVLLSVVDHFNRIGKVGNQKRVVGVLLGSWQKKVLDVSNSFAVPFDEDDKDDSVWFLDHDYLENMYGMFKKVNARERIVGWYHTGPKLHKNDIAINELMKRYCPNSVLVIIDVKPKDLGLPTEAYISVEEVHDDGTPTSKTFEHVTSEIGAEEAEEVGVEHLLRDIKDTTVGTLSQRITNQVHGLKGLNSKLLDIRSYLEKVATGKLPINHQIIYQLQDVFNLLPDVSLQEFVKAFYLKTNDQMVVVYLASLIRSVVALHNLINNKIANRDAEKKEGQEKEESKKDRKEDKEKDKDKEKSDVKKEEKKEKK
How it was run: as §1

UCHL1 = UCHL1 (UniProt P09936)
UCHL1, sequence (P09936 whole entry, looked up): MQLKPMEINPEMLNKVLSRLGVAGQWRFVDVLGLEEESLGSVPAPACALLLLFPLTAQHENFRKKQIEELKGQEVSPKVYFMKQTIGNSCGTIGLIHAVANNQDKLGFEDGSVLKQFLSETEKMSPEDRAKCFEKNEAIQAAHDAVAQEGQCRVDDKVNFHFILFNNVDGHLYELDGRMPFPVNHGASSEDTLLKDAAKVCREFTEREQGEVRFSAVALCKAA
How it was run: as §1

UCHL3 = molecular target: T4, UCHL3 (UniProt P15374)
T4 sequence (whole entry): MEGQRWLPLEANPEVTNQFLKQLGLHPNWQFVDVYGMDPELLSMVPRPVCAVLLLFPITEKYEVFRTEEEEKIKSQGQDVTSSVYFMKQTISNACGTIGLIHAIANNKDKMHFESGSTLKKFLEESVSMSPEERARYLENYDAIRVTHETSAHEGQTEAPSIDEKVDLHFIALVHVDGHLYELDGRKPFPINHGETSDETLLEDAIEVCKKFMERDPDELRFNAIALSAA
How it was run: as §1

UCHL5 = molecular target: T5, UCHL5 (UniProt Q9Y5K5)
T5 sequence (whole entry): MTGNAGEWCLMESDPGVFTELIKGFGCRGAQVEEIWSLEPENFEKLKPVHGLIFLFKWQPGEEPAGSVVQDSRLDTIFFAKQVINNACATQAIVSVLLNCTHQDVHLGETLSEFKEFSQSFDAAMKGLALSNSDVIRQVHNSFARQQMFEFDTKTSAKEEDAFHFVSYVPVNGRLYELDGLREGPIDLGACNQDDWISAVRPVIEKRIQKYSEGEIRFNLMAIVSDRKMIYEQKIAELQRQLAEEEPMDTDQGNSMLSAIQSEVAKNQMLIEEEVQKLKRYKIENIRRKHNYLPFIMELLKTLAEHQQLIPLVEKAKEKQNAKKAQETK
How it was run: as §1

USP10 = USP10 (UniProt Q14694)
USP10, sequence (Q14694 whole entry): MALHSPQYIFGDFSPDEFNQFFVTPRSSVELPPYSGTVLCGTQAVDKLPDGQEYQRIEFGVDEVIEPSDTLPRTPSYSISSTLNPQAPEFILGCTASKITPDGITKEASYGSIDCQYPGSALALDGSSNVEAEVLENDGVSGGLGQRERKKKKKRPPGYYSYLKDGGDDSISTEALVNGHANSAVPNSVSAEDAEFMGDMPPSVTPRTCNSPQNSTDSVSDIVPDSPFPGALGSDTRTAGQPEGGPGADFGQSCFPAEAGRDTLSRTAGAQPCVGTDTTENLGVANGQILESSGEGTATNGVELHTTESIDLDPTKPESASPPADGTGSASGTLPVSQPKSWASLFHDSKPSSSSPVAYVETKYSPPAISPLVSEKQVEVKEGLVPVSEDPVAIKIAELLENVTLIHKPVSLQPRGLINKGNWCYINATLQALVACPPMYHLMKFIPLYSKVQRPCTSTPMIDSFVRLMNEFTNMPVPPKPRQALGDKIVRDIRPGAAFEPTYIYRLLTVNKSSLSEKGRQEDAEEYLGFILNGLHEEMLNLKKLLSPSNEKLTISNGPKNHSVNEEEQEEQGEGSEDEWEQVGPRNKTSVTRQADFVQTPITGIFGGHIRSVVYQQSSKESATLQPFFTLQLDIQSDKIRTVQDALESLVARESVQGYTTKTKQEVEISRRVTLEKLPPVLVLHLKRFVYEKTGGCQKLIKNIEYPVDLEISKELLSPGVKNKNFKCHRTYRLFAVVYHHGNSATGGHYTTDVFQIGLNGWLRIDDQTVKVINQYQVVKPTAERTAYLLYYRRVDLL
How it was run: as §1

USP15 = molecular target: T6, USP15 (UniProt Q9Y4E8)
T6 sequence (whole entry): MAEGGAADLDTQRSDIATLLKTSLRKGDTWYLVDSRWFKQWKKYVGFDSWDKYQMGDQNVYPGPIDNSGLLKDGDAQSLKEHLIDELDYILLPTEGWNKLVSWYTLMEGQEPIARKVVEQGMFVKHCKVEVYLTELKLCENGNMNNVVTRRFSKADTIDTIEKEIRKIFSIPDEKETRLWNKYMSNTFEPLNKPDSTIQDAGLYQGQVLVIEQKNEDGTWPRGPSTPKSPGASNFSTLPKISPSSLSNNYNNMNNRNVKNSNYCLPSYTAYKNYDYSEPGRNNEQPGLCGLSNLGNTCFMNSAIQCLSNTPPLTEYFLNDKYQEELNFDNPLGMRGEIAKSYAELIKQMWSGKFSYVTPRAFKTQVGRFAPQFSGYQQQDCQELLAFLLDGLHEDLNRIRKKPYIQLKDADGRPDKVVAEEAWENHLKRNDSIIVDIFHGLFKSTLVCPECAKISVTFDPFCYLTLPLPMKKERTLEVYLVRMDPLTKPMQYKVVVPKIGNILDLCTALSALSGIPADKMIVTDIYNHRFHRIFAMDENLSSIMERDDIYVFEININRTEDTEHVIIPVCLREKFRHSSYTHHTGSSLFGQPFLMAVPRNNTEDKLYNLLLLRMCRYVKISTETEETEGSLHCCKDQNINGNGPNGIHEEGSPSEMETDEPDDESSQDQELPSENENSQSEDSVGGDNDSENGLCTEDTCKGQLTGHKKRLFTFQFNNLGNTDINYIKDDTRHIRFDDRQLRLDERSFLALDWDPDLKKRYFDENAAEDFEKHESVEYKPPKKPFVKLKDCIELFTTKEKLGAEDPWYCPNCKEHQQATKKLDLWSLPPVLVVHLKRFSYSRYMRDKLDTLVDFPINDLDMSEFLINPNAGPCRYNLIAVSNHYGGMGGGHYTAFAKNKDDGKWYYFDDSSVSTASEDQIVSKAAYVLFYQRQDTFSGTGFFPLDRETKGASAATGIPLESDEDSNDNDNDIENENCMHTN
How it was run: as §1

USP16 = USP16 (UniProt Q9Y5T5)
USP16, sequence (Q9Y5T5 whole entry, looked up): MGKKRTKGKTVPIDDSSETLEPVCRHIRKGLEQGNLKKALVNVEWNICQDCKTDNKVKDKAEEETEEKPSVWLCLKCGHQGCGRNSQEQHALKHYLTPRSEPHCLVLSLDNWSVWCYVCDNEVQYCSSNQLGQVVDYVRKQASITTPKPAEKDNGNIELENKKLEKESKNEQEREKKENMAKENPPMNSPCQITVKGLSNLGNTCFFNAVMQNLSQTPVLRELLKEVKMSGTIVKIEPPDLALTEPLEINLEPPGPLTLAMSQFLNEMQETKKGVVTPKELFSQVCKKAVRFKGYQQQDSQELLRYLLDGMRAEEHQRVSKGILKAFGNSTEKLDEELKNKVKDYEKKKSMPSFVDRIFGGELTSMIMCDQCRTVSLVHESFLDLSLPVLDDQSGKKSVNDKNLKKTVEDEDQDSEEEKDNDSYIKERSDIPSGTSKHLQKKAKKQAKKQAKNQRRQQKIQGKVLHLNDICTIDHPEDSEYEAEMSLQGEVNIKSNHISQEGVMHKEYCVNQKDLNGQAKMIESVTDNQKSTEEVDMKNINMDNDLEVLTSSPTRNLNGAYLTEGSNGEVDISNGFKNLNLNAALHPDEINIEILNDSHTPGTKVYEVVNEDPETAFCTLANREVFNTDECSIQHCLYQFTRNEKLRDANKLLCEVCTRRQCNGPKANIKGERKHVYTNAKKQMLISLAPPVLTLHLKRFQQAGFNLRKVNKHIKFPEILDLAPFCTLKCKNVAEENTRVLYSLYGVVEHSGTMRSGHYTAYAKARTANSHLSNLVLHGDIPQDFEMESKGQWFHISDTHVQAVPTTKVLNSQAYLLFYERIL
How it was run: as §1

Measured: log2 ratio of Biotin-Ahx-Ub-VS probe labelling

O=C(CCl)N1CC=C(c2c[nH]c3ccccc23)CC1
active: UCHL1 -1.12 | USP15 -1.46
inactive: OTUD6B -0.33 | OTUD7B -0.605 | PRPF8 0.0222 | PSMD7 0.00731 | UCHL3 0.00279 | UCHL5 -0.387 | USP10 -0.299 | USP16 0.156
